The full list was thinned out, with hits kept by preference.
LmPK inh – LmPK (Leishmania mexicana) enzyme inhibition. Q27686. purified LmPK, Kinase-Glo ATP luminescence, 1 h. Potency, µM (doses to about 57.5 µM), most hits filed as inhibitors. 0.37% of 290,000 active
Target sequence (Q27686 whole entry, looked up): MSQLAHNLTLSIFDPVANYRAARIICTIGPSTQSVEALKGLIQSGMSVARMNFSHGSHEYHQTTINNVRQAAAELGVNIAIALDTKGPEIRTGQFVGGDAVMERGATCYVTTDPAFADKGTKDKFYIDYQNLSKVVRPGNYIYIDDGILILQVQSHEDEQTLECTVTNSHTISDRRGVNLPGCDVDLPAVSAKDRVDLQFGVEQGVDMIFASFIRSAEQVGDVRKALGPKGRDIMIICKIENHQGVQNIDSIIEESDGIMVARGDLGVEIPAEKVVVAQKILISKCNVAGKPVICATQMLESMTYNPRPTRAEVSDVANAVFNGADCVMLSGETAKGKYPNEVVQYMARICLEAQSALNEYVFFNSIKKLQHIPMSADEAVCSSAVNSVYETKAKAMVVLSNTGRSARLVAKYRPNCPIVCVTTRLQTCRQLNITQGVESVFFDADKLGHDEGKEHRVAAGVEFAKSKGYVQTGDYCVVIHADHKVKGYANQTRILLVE
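Purified LmPK (0.1 nM) with 0.5 mM PEP and 0.1 mM ADP in imidazole buffer pH 7.2 with MgCl2/KCl, 1 h at room temperature. ATP formed was read by luciferase luminescence and normalized to no-enzyme and uninhibited controls.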
Sm TGR inh – S. mansoni TGR enzyme inhibition; AID 485364; purified TGR, DTNB reduction, TNB absorbance 405 nm; Q962Y6; 3% of 360,000 active; Potency, µM (series often up to 114 µM), usual class: inhibitors; note: nearly all actives have a fitted effect of over 60% in size
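Kinetic colorimetric format: TGR-catalysed, NADPH-driven DTNB reduction monitored via TNB absorbance. Enzyme dispensed at 20 nM; compound exposure 15 min at room temperature before reaction start.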
FBPA Giardia inh – inhibitors of Giardia lamblia fructose-1,6-bisphosphate aldolase. purified Giardia FBPA. Potency, µM (top dose mostly 59.6 µM), most hits filed as inhibitors. 0.71% of 290,000 active. AID 2451; note: nearly all actives have a fitted effect of over 55% in size
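Giardia FBPA (40 nM reagent) was preincubated 10 min at RT with compound (up to 57.5 uM final), then substrate plus GAPDH/TPI/NAD/arsenate coupling system with diaphorase/resazurin was added; resorufin fluorescence (525/598 nm) was read after 20 min.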
Shiga inhibitor – blocks Shiga toxin action in Vero cells; Vero cells, Shiga toxin protein synthesis inhibition reporter; inhibition, % at 38.7 µM; 9.2% of 290,000 active; in the data active = inhibition mostly above about 28%, no sharp cut-off; inactive = mostly below about 43%
Cycloheximide cs – counter-screen for Shiga toxin inhibitors: cycloheximide protein synthesis inhibition | AID 2314 | 12% of 300,000 active | max response, % | cell reporter, cycloheximide protein synthesis inhibition counterscreen; in the data active = max response mostly above about 13%, no sharp cut-off; inactive = mostly below about 14%; note: read at 38.3 µM for the half of the compounds with a filed dose
TbPYK inhibitor – blocks Trypanosoma brucei pyruvate kinase. TbPYK enzyme, Kinase-Glo Plus ATP luminescence, 45 min. 0.12% of 410,000 active. Q57TT1. Potency, µM (series often up to 76.8 µM), most hits filed as inhibitors; note: nearly all actives have a fitted effect of over 50% in size
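Assay buffer: 50 mM TEA pH 7.2, 100 mM KCl, 10 mM MgCl2, 0.05% BSA, 0.01% Tween-20. Pyruvate kinase from T. brucei plus substrate met compound, then ADP (130 uM final). Luminescence was read post 45 min RT.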
A number is an active result; . = inactive; ? = inconclusive; / = no result shown; [ ] = dose if it differs, or a comment. Unless noted, calls come from the whole dose curve; as a rule, active = well fitted curve in the direction sought with a large enough effect; inconclusive = small, poorly fitted or top-dose-only effect, or another doubt; inactive = no such curve, though single readings can be large; an effect the other way counts as inactive or inconclusive.

SMILES	LmPK inh	Sm TGR inh	FBPA Giardia inh	Shiga inhibitor	Cycloheximide cs	TbPYK inhibitor
COc1ccc(C(C(=O)NC2CCCCC2)N(C(=O)CCl)c2ccc(Cl)cc2)cc1 (configuration not stated)	.	1.58µM	.	.	.	.
COc1cccc(OC)c1C(=O)Nc1cc(Cl)ccc1N1CCOCC1	.	.	.	.	.	.
Cc1ccnc(SCC(=O)N2CCc3ccccc32)n1	.	.	/	73	32	.
Cc1ccc(NC(=O)CCN2CCCCC2)cc1	.	.	.	41	29	.
c1ccc2c(c1)ncn2CCCCOc1ccc2c(c1)CCC2	.	.	?	.	18	.
CCCCCC(=C/c1ccccc1)/C=N/Nc1ccc(S(=O)(=O)N2CCOCC2)cc1[N+](=O)[O-]	/	/	/	/	/	.
O=C(Nc1ccc(C(=O)N2CCCC2)cc1)c1ccccc1F	14µM	.	.	66	36	?
COC1=C(Nc2ccccc2)C(=O)C(OC)=C(Nc2ccccc2)C1=O	/	/	/	/	/	.
O=C(CSc1ncn(-c2ccccc2)n1)N1CCc2ccccc21	.	.	.	.	.	.
O=C(COC(=O)c1ccccc1)Nc1ccccc1Br	.	.	.	65	40	.
CCOC(=O)C1=CC(=C2C(=O)N(CC)C(=S)N(CC)C2=O)c2ccccc2O1	.	25.1µM	.	.	.	.
O=C1CCCN1CCCNC(=S)Nc1ccc(Br)cc1Cl	.	14µM	.	.	.	.
O=S1(=O)N(Cc2ccccc2F)CCCN1Cc1c(F)cccc1Cl	.	.	.	.	.	.
Cc1ccc(-c2cc(-c3ccc4c(c3)NC(=O)CO4)nc3c2COc2ccc(C)cc2-3)cc1	/	.	/	/	/	.
CCCN1Cc2cccc(C(=O)Nc3cc(Cl)ccc3C)c2C1=O	/	.	/	/	/	.
O=C(NCCC(=O)N1CCC2(CC1)NCCc1[nH]cnc12)c1cccc(Cl)c1	.	.	/	.	.	.
COc1ccccc1Cn1cc(C(=O)c2ccc(C)cc2)c(=O)c2cc3c(cc21)OCCO3	/	.	/	/	/	.
CC(=O)OCC(=O)C1(O)CCC2C3CCC4=CC(=O)CCC4(C)C3(F)C(O)CC21C (configuration not stated)	/	/	/	/	/	.
COc1ccc(CNc2ccc(N3CCOCC3)cc2)cc1	.	.	.	.	22	.
N#Cc1ccsc1NC(=O)COC(=O)c1cc(Br)ccc1O	.	.	.	84.1	45.0	.
Cn1c(=O)c2c(SCC(=O)NCC3CCCO3)nc(-c3cccc(F)c3)nc2n(C)c1=O (configuration not stated)	/	.	/	/	/	.
COc1ccc(SCCc2ccncc2)cc1	.	.	?	.	.	.
C=CCc1cccc(C2C(C)CCC3C(=O)N4C(CCC(C)C4c4cccc(CC=C)c4)C(=O)N32)c1 (configuration not stated)	/	/	.[12.9 µM]	/	/	/
COc1ccc([C@H]2C[C@@H](O)[C@H](n3cc(C4CC4)nn3)CN2Cc2cccs2)cc1	/	/	/	/	/	.
CC(=O)c1cccc(NC(=O)c2ccc3ccccc3c2)c1	.	.	.	/	27.7	.
SMILES	LmPK inh	Sm TGR inh	FBPA Giardia inh	Shiga inhibitor	Cycloheximide cs	TbPYK inhibitor
OCC[C@H]1C[C@H](O)[C@@H](O)[C@@]2(CCCc3ccccc3O2)O1	/	.	/	/	/	.
CC1CCN(C(=O)COC(=O)/C=C/c2ccc(Br)o2)CC1	/	8.91µM	/	/	/	.
COc1ccc(CN2CCCCC2C(=O)Nc2ccc(OC)c(OCC(C)C)c2)cc1OC (configuration not stated)	.	.	.	.	.	.
CCCCc1ccc(-c2ccc(Br)cc2O)nc1	.	.	.	86	49	.
Cc1c(C(=O)OCC(=O)N(C)Cc2ccccc2)oc2ccccc12	/	.	/	/	/	.
COc1ccc(NC(=O)COc2ccccc2)c(OC)c1	.	.	.	50.7	34.2	.
C/C(Cn1cnc([N+](=O)[O-])n1)=N\NC(=O)c1ccccc1F	/	/	/	/	/	.
O=C(Nc1ccc(N2CCOCC2)cc1)c1ccc(Br)o1	.	.	/	79	28	.
CN(C)CCOC(=O)[C@@H](c1ccccc1)C1(O)CCCC1	/	/	.	/	/	.
Cc1ccc(Nc2cc(C)nc(-c3ccccc3)n2)cc1	.	.	.	91.0	41.9	.
COc1ccccc1CCNC(=O)C(=O)c1cn(CC(=O)N2CCOCC2)c2ccccc12	.	.	/	80.1	61.0	.
COc1ccc(-c2nc3cnc(OC)nc3n(C[C@H]3CCCO3)c2=O)cc1	/	/	.	/	/	/
FC(F)(F)c1ccccc1C1C2=C(Nc3ncnn31)c1ccccc1CCC2 (configuration not stated)	.	.	.	.	.	/
CCCS(=O)(=O)NC(=O)C1(C)CCCN(C(=O)c2ccc3ccccc3c2)C1 (configuration not stated)	/	/	/	/	/	.
O=C1CC(N2CCC(c3nc4ccccc4s3)CC2)C(=O)N1Cc1ccccc1 (configuration not stated)	.	?	.	.	.	/
CNCCc1c[nH]c2ccccc12	.	.	.	.	.	.
O=C(NNC(=O)C1CCN(C(=O)Nc2ccccc2)CC1)c1ccc([N+](=O)[O-])cc1	/	.	/	/	/	.
CN(CC(=O)NCCc1ccc(F)cc1)Cc1cccs1	.	.	.	.	28.3	.
O=C(Nc1ccc2ncccc2c1)c1cc(Cl)ccc1Cl	.	.	.	.	44.8	.
COc1cccc(NC(=O)Nc2ccc3snnc3c2)c1	/	.	/	/	/	.
COC(=O)C1CCN(c2csc3ccc(Cl)cc3c2=O)CC1	/	.	/	/	/	.
C=CCN1CC[C@]23c4c5ccc(O)c4OC2C(=O)CC[C@@]3(O)C1C5 (some centres not stated)	.	40µM	.	.	.	.
COc1ccc(C2CC(c3ccccc3)=NN2c2ccc(/C=N/NC(=O)c3ccncc3)cc2)cc1 (configuration not stated)	.	.	.	28	14	.
Cc1c(NC(=O)/C=C/c2cn(-c3ccccc3)nc2-c2ccc(F)cc2)c(=O)n(-c2ccccc2)n1C	.	3.2µM	/	.	.	?
COc1ccc(-n2nc([N+](=O)[O-])c(=NCc3cccnc3)n2O)cc1	.	.	.	.	65.3	.
CC(C)OC(=O)[C@@H]1CC[C@H](C)[C@@H](CCC[C@@H]2CC=C[C@H](CC#N)O2)O1	/	/	.	/	/	/
Cc1ccc(S(=O)(=O)Nc2cc3c(cc2N2CCOCC2)n(C)c(=O)n3C)c(C)c1	/	?	/	/	/	.

Compound activity from PubChem.
